Among the data in PubChem BioAssay (NCI) are growth values, retold here.

Common to all, as to experiment: NCI-60 one-dose screen, 48 h (100 = growth as untreated, 0 = no growth, -100 = all killed)
What all share (details): 10 µM unless noted

The subject of assay [1] is SR leukemia.
Assay [2] concerns RPMI-8226 leukemia.
Assay [3] relates to OVCAR-8 ovarian.
The test system of assay [4] is OVCAR-5 ovarian.
For assay [5], the system named is OVCAR-4 ovarian.
Assay [6] has as its system SK-OV-3 ovarian.
Assay [7] concerns IGROV1 ovarian.
For assay [8], the system named is OVCAR-3 ovarian.
In assay [9] the test system is HS 578T breast.
Assay [10] relates to NCI/ADR-RES ovarian.
Assay [11] deals with T-47D breast.
Assay [12] relates to BT-549 breast.
The subject of assay [13] is MDA-MB-435 melanoma.
Assay [14] concerns SW-620 colon.
The subject of assay [15] is MCF7 breast.
In assay [16] the test system is HCT-116 colon.
For assay [17], the system named is HCC-2998 colon.
Assay [18] concerns KM12 colon.

The panel holds about 83,000 compounds, 20% with a hit somewhere; the sample as a whole holds those more often.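 Testing used 96-well plates and a 48-hour single-concentration exposure. Example: -40 means 40% of the starting cells died.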 Unmarked numbers belong to inactive results. Active and inactive are the calls of the source. How the source made its calls: active means growth percent below 10; inactive means the rest.

Take `C=C(C=O)[C@@H]1CC[C@]2(C)[C@H](CC=C3[C@H]4[C@@H](C)[C@H](C)CC[C@]4(C(=O)OC)CC[C@]32C)[C@@]1(C)CCC#N`: the growth in assay [1] is 0.262% (active); in [2], -11.9% (active); in assay [3] it was 20.1%; in assay [4], 2.05% (active); in assay [5], 20.1%; in assay [6], 69.7%. Moreover, the growth in assay [7] was -2.63% (active); in [8] it was -58.2% (active); in assay [9], -14.4% (active); in assay [10], 8.1% (active); in assay [11] it was 22.4%; in assay [12], 12%. Moreover, the growth was -7.24% (active) in assay [13]; 0.12% (active) in assay [14]; -20.1% (active) in assay [15]; -57.8% (active) in assay [16]; -48.8% (active) in assay [17]; -4.32% (active) in assay [18].
Regarding `CCC(CC)N1C(=O)/C(=c2\sc3n(c2=O)NC2C(N=3)N(CC)C(=O)N2CC)c2ccccc21` (centres undefined), the growth in assay [1] is 54.5%; in assay [2] it was 64.7%; in [3], 81.6%; in assay [4], 57.3%; in [5], 63.6%; in [6], 95.7%. Further, the growth in [7] is 44.7%; in assay [8] it was 31.5%; in assay [9], 73.1%; in assay [10], 26.3%; in [11], 86.1%; in assay [12] it was 102%. The growth was 9.51% (active) in assay [13]; 48.2% in assay [14]; 35.8% in assay [15]; 27.9% in assay [16]; 65.9% in [17]; 11.2% in assay [18].
Take `Cc1ccc(-c2nn(-c3ccccc3)cc2/C=C/C(=O)c2ccc(NC(=O)CCCCCCC(=O)NO)cc2)cc1`: the growth in assay [1] was 85.4%; in assay [2] it was 70.5%; in assay [3] it was 62.5%; in assay [4] it was 79.2%; in [5] it was 79.8%; in assay [6], 70.7%. Further, the growth was 69.1% in assay [7]; 75.9% in assay [8]; 47.1% in assay [9]; 70.4% in assay [10]; 58.5% in assay [11]; 108% in [12]. In addition, the growth was 67.9% in assay [13]; 75.1% in assay [14]; 71.4% in [15]; 33.6% in [16]; 83.1% in [17]; 78.2% in assay [18].
For `Cn1cc(-c2nnc(N)nc2-c2c[nH]c3ccc(F)cc23)c2cc(F)ccc21`, the growth in [1] was 41.1%; in assay [2] it was 65.6%; in [3], 90.3%; in assay [4] it was 109%; in assay [5] it was 98.4%; in assay [6], 88.4%. The growth in [7] was 35.7%; in [8], 78.6%; in assay [9] it was 84.1%; in assay [10], 86.7%; in assay [11], 26.1%; in assay [12], 71.2%. The growth is 94.8% in assay [13]; 59.8% in assay [14]; 30.4% in assay [15]; 62.1% in assay [16]; 93.1% in [17]; 74.5% in assay [18].
With `NC(N)=Nc1ccc(Oc2cccc(Nc3ccc(Br)c(C(F)(F)F)c3)c2)cn1`, the growth in assay [1] was -50.7% (active); in assay [2] it was -40% (active); in assay [3], -60.6% (active); in assay [4] it was -56.6% (active); in [5] it was -75.2% (active); in assay [6], 32.2%. Moreover, the growth in [7] was -74.7% (active); in assay [8], -94.3% (active); in [9], -15.3% (active); in assay [10], 55.7%; in assay [11] it was 12.9%; in assay [12], -2.65% (active). Further, the growth was -89.1% (active) in assay [13]; -79% (active) in [14]; -56.8% (active) in assay [15]; -64.8% (active) in assay [16]; -85.6% (active) in assay [17]; -72.5% (active) in assay [18].
Regarding `C#CC(=O)N(c1ccc(OC)cc1OC)C(C(=O)NCC(=O)OCC)c1cccs1` (centres undefined), the growth in [1] is -25% (active); in assay [2] it was -55.3% (active); in assay [3], 46.6%; in assay [4], 2.13% (active); in assay [5], 116%; in assay [6] it was 89.5%. The growth is -58.1% (active) in assay [7]; -58.9% (active) in assay [8]; 20.9% in [9]; 87.5% in assay [10]; 38.1% in assay [11]; 70.3% in assay [12]. The growth in assay [13] was 95.5%; in assay [14] it was 2.04% (active); in [15], 49.1%; in assay [16], 41.9%; in assay [17] it was 110%; in assay [18] it was 28.5%.
On to `NC(N)=Nc1ccc(Nc2cccc(Oc3ccc(Cl)c(C(F)(F)F)c3)c2)cn1`, for which the growth in [1] was -49.9% (active); in [2] it was -40.8% (active); in [3], 27.4%; in assay [4], 58.1%; in [5], 39.8%; in [6] it was 56.3%. Moreover, the growth in assay [7] was 22.6%; in assay [8], -55% (active); in assay [9], 45.4%; in [10] it was 80.5%; in assay [11], 23.7%; in assay [12], 76.2%. In addition, the growth is 18.3% in assay [13]; -60.5% (active) in [14]; -11.2% (active) in assay [15]; -72.9% (active) in assay [16]; -33.1% (active) in assay [17]; -58.7% (active) in assay [18].
Consider `Cc1cc(C(NC(=O)CCCCCNc2cccc3c2C(=O)N(C2CCC(=O)NC2=O)C3=O)c2ccc3c(c2)OC(F)(F)O3)c(O)c2ncccc12` (centres undefined), for which the growth in [1] was 26.2%; in [2], 34.7%; in assay [3] it was 38.6%; in assay [4] it was 73.2%; in assay [5], 73.1%; in [6], 109%. The growth is 37.5% in assay [7]; 38.3% in assay [8]; 37.7% in assay [9]; 104% in [10]; 67.6% in assay [11]; 36.6% in assay [12]. Moreover, the growth in [13] was 27.8%; in assay [14], 40.2%; in assay [15], 29.5%; in [16], 27.8%; in assay [17] it was 79.2%; in assay [18], 39.9%.
